Experimental data reported in PubChem BioAssay AID1159580 (chemical genetic matrix, 2015).
Several values for one entry are separate records, joined by “and”; a condition that tells them apart may be missing. Equal entries are not always repeated. About 2,000 (36%) of roughly 5,500 compounds were called active. About 18% were inconclusive and are not listed. Cut-off read from the data, not from the text of the source: active = normalized growth mostly below about 0.91 (no sharp cut-off); inconclusive = no clear call, values can overlap the other calls; inactive = mostly above about 0.92. The list shows a part of the results.

Assay: chemical genetic growth profiling, strain panel (AID 1159580);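 note: tested at 20 µM; growth read once vehicle control cultures reached saturation at 30 °C; 1 = growth at the plate median or of vehicle wells; lower values mean less growth of the strain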
Settings: S. cerevisiae deletion strains, growth OD

Measured: normalized growth

COc1cc(-c2coc3cc(OC)c(OC)c(OC)c3c2=O)cc(OC)c1OC
inactive: locus YAL013W, strain DEP1, active compounds read low 0.994 | locus YAL021C, strain ccr4, active compounds read low 1 | locus YAL026C, strain drs2, active compounds read low 1.01 | locus YAL030W, strain snc1, active compounds read low 1.01 | locus YBL061C, strain skt5, active compounds read low 0.996 | locus YBR009C, strain hhf1, active compounds read low 0.993 | locus YBR021W, strain FUR4, active compounds read low 1.02 | locus YBR023C, strain chs3, active compounds read low 0.991 | locus YBR171W, strain sec66, active compounds read low 0.99 | locus YBR229C, strain ROT2, active compounds read low 1 | locus YBR231C, strain swc5, active compounds read low 0.969 | locus YBR279W, strain paf1, active compounds read low 1.01 | locus YCL011C, strain gbp2, active compounds read low 1 | locus YCL016C, strain dcc1, active compounds read low 0.987 | locus YCL029C, strain bik1, active compounds read low 0.973 | locus YCL061C, strain MRC1, active compounds read low 1.01 | locus YCL069W, strain vba3, active compounds read low 1.01 | locus YCR088W, strain abp1, active compounds read low 1.01 | locus YDL005C, strain med2, active compounds read low 0.996 | locus YDL035C, strain GPR1, active compounds read low 1.03 | locus YDL040C, strain nat1, active compounds read low 0.995 | locus YDL074C, strain BRE1, active compounds read low 1.02 | locus YDL101C, strain DUN1, active compounds read low 0.981 | locus YDL185W, strain tfp1, active compounds read low 0.968 | locus YDL192W, strain arf1, active compounds read low 1.03 | locus YDR001C, strain nth1, active compounds read low 0.999 | locus YDR069C, strain doa4, active compounds read low 1.01 | locus YDR101C, strain arx1, active compounds read low 1.06 | locus YDR137W, strain rgp1, active compounds read low 1.01 | locus YDR159W, strain sac3, active compounds read low 0.947 | locus YDR162C, strain NBP2, active compounds read low 1.03 | locus YDR195W, strain ref2 0.963 | locus YDR297W, strain sur2, active compounds read low 1.01 | locus YDR318W, strain mcm21, active compounds read low 0.993 | locus YDR334W, strain swr1, active compounds read low 0.994 | locus YDR335W, strain msn5, active compounds read low 1 | locus YDR388W, active compounds read low 0.985 | locus YDR392W, strain spt3, active compounds read low 0.888 | locus YDR502C, strain sam2, active compounds read low 0.985 | locus YEL003W, strain gim4, active compounds read low 0.992 | locus YEL037C, strain rad23, active compounds read low 1 | locus YEL061C, strain CIN8 (second series), active compounds read low 1 | locus YEL061C, strain CIN8, active compounds read low 0.994 | locus YER015W, strain faa2, active compounds read low 1 | locus YER016W, strain bim1, active compounds read low 0.999 | locus YER110C, active compounds read low 0.968 | locus YER111C, strain swi4, active compounds read low 0.989 | locus YER155C, strain BEM2 (second series), active compounds read low 0.968 | locus YER155C, strain BEM2, active compounds read low 0.984 | locus YER167W, strain BCK2, active compounds read low 1 | locus YFR010W, strain ubp6, active compounds read low 0.996 | locus YGL078C, strain dbp3, active compounds read low 0.975 | locus YGL086W, strain mad1, active compounds read low 1.01 | locus YGL167C, strain pmr1, active compounds read low 1 | locus YGL173C, strain kem1, active compounds read low 1 | locus YGL227W, strain vid30, active compounds read low 0.99 | locus YGL240W, strain doc1, active compounds read low 0.987 | locus YGL248W, strain PDE1, active compounds read low 0.965 | locus YGL253W, strain hxk2, active compounds read low 0.996 | locus YGR135W, strain pre9, active compounds read low 0.952 | locus YGR252W, strain gcn5, active compounds read low 1.01 | locus YHR013C, strain ard1, active compounds read low 0.996 | locus YHR027C, strain rpn1, active compounds read low 0.997 | locus YHR030C, strain SLT2, active compounds read low 0.997 and 1.06 | locus YHR079C, strain IRE1 (second series), active compounds read low 0.992 | locus YHR079C, strain IRE1, active compounds read low 1.02 | locus YHR094C, strain hxt1, active compounds read low 1 | locus YHR129C, strain ARP1, active compounds read low 0.996 | locus YHR142W, strain chs7, active compounds read low 0.994 | locus YHR200W, strain rpn10, active compounds read low 1.01 | locus YIL066C, strain RNR3, active compounds read low 1 | locus YIL073C, strain SPO22, active compounds read low 0.921 | locus YIL125W, strain kgd1, active compounds read low 1.01 | locus YIR030C, strain dcg1, active compounds read low 0.989 | locus YJL092W, strain hpr5, active compounds read low 1.01 | locus YJL095W, strain BCK1 (second series), active compounds read low 1 | locus YJL095W, strain BCK1, active compounds read low 0.986 and 1.07 | locus YJL115W, strain asf1, active compounds read low 1 | locus YJL129C, strain trk1, active compounds read low 0.988 | locus YJL134W, strain LCB3, active compounds read low 1 | locus YJL154C, strain vps35, active compounds read low 0.99 | locus YJL164C, strain tpk1, active compounds read low 1 | locus YJL166W, strain qcr8, active compounds read low 0.999 | locus YJL168C, strain set2, active compounds read low 0.993 | locus YJL187C, strain SWE1 (second series), active compounds read low 0.968 | locus YJR043C, strain POL32, active compounds read low 1.04
